Results on 107 compounds are retold here after ChEMBL document CHEMBL3988442, “University of Dundee, Small-Polar-MMV Screening Library” (2021).

The structures appear in SMILES notation. Out of some 48,000 compounds screened, about 13,000 (27%) showed an effect of 50% or more. The list shows a part of the results.

In this experiment the test system is Wolbachia pipientis. The experiment in a line: Anti-Wolbachia Cell-Based Screen. The format is functional. As to conditions: 5 µM. Also on record: scale not given: in the data most compounds retested in dose-response had high values.
As for `Cc1nccn1-c1cccc(C2CCCN2S(=O)(=O)c2cn(C)cn2)n1` (configuration not stated), the “Percent Effect” value was found to be -2.327%. The result for `Cc1ccc(CN2CCc3[nH]nc(C(=O)N(C)C)c3C2)o1.O=C(O)C(F)(F)F` reads 3.694%. Consider `O=C(O)C(F)(F)F.O=C(c1ccco1)N1C[C@@H]2[C@@H](C1)OCC(=O)N2Cc1cccnc1`, for which the “Percent Effect” value is -32.49%. With `CC1=N[C@@]2(CC[C@@H]3CN(S(=O)(=O)C4CC4)C[C@@H]32)C(=O)N1CC(C)C` the figure was 6.738%. With `NC(=O)N1CCCCCC1C1CCN(c2nccc(C(F)(F)F)n2)CC1` (configuration not stated) the figure was -6.613%.

For `CC(C)c1nccn1C(C)C(=O)NC1CCOCC1` (configuration not stated), the “Percent Effect” value is recorded as -4.368%. For the compound `O=C(O)c1coc(COc2cccc(F)c2)n1`, the “Percent Effect” value was 4.925%. On to `O=C(O)C(F)(F)F.O=C(O)C(F)(F)F.c1nc2n(c1CN1CCCCC1)CCN(C1CCOC1)CC2` (configuration not stated), for which the “Percent Effect” value turned out to be 7.057%. As to `COc1ccc(C(=O)N2CCCC(CNS(C)(=O)=O)C2)cc1F` (configuration not stated), the “Percent Effect” value was 1.055%.

In the case of `O=C1CCC(c2nc(C3CCNCC3)no2)N1` (configuration not stated), the “Percent Effect” value turned out to be 104.8%. The result for `CN(CCn1cccn1)S(=O)(=O)c1ccc(C#N)cc1` reads -4.99%. The result for `COCCn1ccc(=O)c(OCC(=O)Nc2ccccc2)c1C` reads 9.271%; that for `COc1ccc(N2CCC(N3CCOC(C(F)(F)F)C3)CC2)cc1` (configuration not stated), 26.01%. The result for `CC(C)NC(=O)c1nc(Cn2c(C(F)F)nc3ccccc32)no1` reads 117.9%; that for `CN(Cc1nnc(-c2ccco2)o1)C1CCCN(c2cccnn2)C1` (configuration not stated), 5.287%; that for `COCC(O)CN1CCC(NC(=O)c2cccc(C)c2)CC1` (configuration not stated), -8.408%.

As to `Cn1ccnc1-c1cccc(NC(=O)NCC(=O)NC(C)(C)C)c1`, the “Percent Effect” value is recorded as -2.22%.

Take `c1cc(-c2c[nH]nc2C2CCCCC2)nc(N2CCCCCC2)n1`: the “Percent Effect” value is 78.4%. On to `CC(C)c1cnc(CNc2c(F)cccc2-n2cccn2)o1`, for which the “Percent Effect” value is listed as 11.31%. With `Cc1ccc(C(=O)NCCCN2CCOCC2)c(Cl)c1` the figure was -7.154%. Consider `O=C(c1ccc2c(c1)OCO2)N1CCN2C(=O)NC[C@H]2C1`, for which the “Percent Effect” value was 6.694%. With `Cc1nc(C2CCCC2)sc1C(N)=O` the figure was -5.82%. Consider `COc1c(C)cnc(CN(C)C(=O)c2ccc(C3CCCO3)s2)c1C` (configuration not stated), for which the “Percent Effect” value is -4.342%. With `CCOC(=O)N1CCN(c2nc(CCN)nc3sc(C)c(C)c23)CC1` the figure was -2.539%; with `CN(C)c1nc(-c2ccncc2)nc2c1CCN(C(=O)[C@H](N)CO)C2`, 12.11%; with `O=C(CC1CCN(c2cccnn2)CC1)NCCO`, 94.51%.

With `CC(C)NC(=O)CC1COC2(CCN(Cc3ccco3)CC2)C1` (configuration not stated), the “Percent Effect” value turned out to be 109.8%. With `CSCCC(C)NC(=O)N1CCSC(C)(C)C1` (configuration not stated), the “Percent Effect” value is recorded as 17.63%. With `CC(=O)N1CCC(c2cc3c(ncn3C)c(-c3cnn(C)c3)n2)CC1` the figure was -10.45%; with `Cc1cc(-c2cnc(N(C)C)nc2C2CCCCN2C(=O)C2CC2)on1` (configuration not stated), 124.3%.

On to `Cc1csc(NC(=O)CN2CCc3nn(C)c(=O)cc3C2)n1`, for which the “Percent Effect” value is reported as -32.21%. In the case of `O=C(Cc1cccs1)N1CC(c2nc(-c3cnccn3)no2)C1`, the “Percent Effect” value was 16.37%. Consider `Cc1ccc(OC[C@@H]2CNC[C@H](C(=O)NCC3CCCO3)C2)cn1` (some centres not stated), for which the “Percent Effect” value was found to be 2.624%.

Take `O=C(NCCN1CCOCC1)c1ccc(-c2ccc(F)cc2)nc1O`: the “Percent Effect” value is recorded as -1.382%. In the case of `Cc1cc(C)cc(OCCN(C)Cc2ccc(S(=O)(=O)N(C)C)o2)c1`, the “Percent Effect” value stood at 89.38%. The result for `CN(C)CC1CN(CCOc2cccc(C#N)c2)CCO1` (configuration not stated) reads 0.1863%. As for `CCC(=O)N1C[C@@H](C(=O)NC)[C@H](c2ccnc(N3CCCC3)n2)C1.Cl`, the “Percent Effect” value is 103.8%.

As to `Cc1cc(NC(=O)CCN2CCCC2Cn2cccn2)no1` (configuration not stated), the “Percent Effect” value amounted to 85.34%. The result for `Cc1ccc(OCCCNC(=O)C2(C)CC(=O)N3C=CC=CC3=N2)cc1` (configuration not stated) reads 121.9%; that for `Cc1cc(S(=O)(=O)N2CCOCC2C#N)ccc1F` (configuration not stated), -3.602%; that for `CC(C)(CO)CCCNC(=O)N1CCc2c(F)ccc(F)c2C1`, 36.67%. Take `COCc1ncn(Cc2nc(-c3ccc(OC)c(OC)c3)oc2C)n1`: the “Percent Effect” value is reported as 7.274%.

On to `CSc1ccc(C(=O)N2CC(=O)N(CC3CC3)CC(O)C2)cc1` (configuration not stated), for which the “Percent Effect” value is given as 119.8%. Take `CN1CCCC(Cc2ccnc3ccncc23)CC1` (configuration not stated): the “Percent Effect” value is -6.52%. Take `CCOc1ccc(NC(=O)NCc2cccnc2OCC)cc1`: the “Percent Effect” value came out at 105.6%. As to `Cn1c(=O)c2c(n3ncnc13)NC(=O)CC2c1cccc(Br)c1` (configuration not stated), the “Percent Effect” value was 114.2%. With `CCc1noc(C(C)N2CCC(N3CCCC3)CC2)n1` (configuration not stated) the figure was -6.719%; with `Cn1cc(CN2CC[C@@H]3[C@@H]2CCN3C(=O)c2cccc(F)c2)cn1.O=C(O)C(F)(F)F`, -56.05%; with `O=C(CCC1CCCO1)NCCCC(=O)Nc1ccc(Cl)cc1` (configuration not stated), 132.9%. Take `Cc1ccc(CNCc2ccc(-n3nc(C)cc3C)nc2)cc1`: the “Percent Effect” value is -14.48%. The result for `CCOc1ccccc1CC(=O)N1C[C@@H](C(=O)O)[C@H](C2CC2)C1` reads 111.1%; that for `COc1ccccc1CCNC(=O)NC(C)COCC(F)(F)F` (configuration not stated), -18.36%; that for `CN(C)C(=O)Cn1cc(C(=O)N2CCCc3cccc(F)c32)nn1`, 105.3%. Regarding `COc1cnc(C2(O)CCN(C(=O)c3scnc3C)CC2)c(OC)n1`, the “Percent Effect” value was determined as 77.74%. The result for `O=C(CCc1ccncc1)Nc1ccc(OCC2CCOCC2)cc1` reads 5.919%.

As for `Cc1ccnn1CCC(=O)N(Cc1ccsc1)CC(C)C`, the “Percent Effect” value is 6.512%. The result for `CCOC(=O)NCCNC(=O)c1cc(Br)cn1C(C)C` reads -7.035%; that for `CN1CCN(c2ncnc3c2c(C(=O)NC2CC2)c2ccccn23)CC1`, -8.273%; that for `CC(=O)NCCCSC1CCN(c2ccccc2Cl)C1=O` (configuration not stated), 1.299%. With `Cc1nccn1CCCC(=O)N1CCC2(CCC(=O)N(C(C)C)C2)CC1` the figure was 98.73%; with `COCCN1CCC(CN(C)c2ncnc3c2c(C)nn3C)C1` (configuration not stated), -22.39%; with `O=C(CSCc1ccccn1)NCC1CCN(C2CC2)C1` (configuration not stated), 21.4%. Turning to `CCc1nc(C)c(C(C)N(C)CCc2ccncc2)s1` (configuration not stated), the “Percent Effect” value was 1.512%.

`COc1ccccc1C(=O)NC(C)CC(=O)O` (configuration not stated): the “Percent Effect” value is recorded as 5.398%. Take `COc1cccc(CN2CCOC(Cn3nc(C)cc3C)C2)c1` (configuration not stated): the “Percent Effect” value is listed as -2.903%.

Take `CN1CC(C(=O)Nc2ccc(OCC(F)(F)C(F)F)nc2)CC1=O` (configuration not stated): the “Percent Effect” value is recorded as 108%. On to `COc1ccc(S(=O)(=O)NCC(O)c2sccc2C)cc1Cl` (configuration not stated), for which the “Percent Effect” value was 7.194%.

As to `CC(C)(C)c1n[nH]c(C2CN(C(=O)CCc3cscn3)CCO2)n1` (configuration not stated), the “Percent Effect” value is given as -3.136%.

As for `CC(C)c1ccccc1NC(=O)N1C[C@@H]2CC[C@H](C1)N(C)C2=O`, the “Percent Effect” value is -22.21%. With `COCc1cncc2c1CCN(C(=O)c1ccc(C#N)cc1)C2.O=C(O)C(F)(F)F` the figure was 122.8%; with `CC(Cn1cccn1)NC(=O)NCc1ccc(S(N)(=O)=O)cc1` (configuration not stated), 4.625%; with `COc1ccc(Nc2cc(C)nc(C)n2)cc1N1CCCC1=O`, -4.769%. Regarding `CN(C)c1cc(CNCc2cccc3c2OCCO3)ccn1`, the “Percent Effect” value came to -14.59%. With `Cc1ccc(-c2ncc(CN3CCN(C(=O)N(C)C)CC3)s2)o1` the figure was 25.76%; with `COCCn1ccc(NCc2sccc2C)n1`, -10.57%.

`Cc1ccsc1CN(C)c1cc(N2CCOCC2)ncn1`: the “Percent Effect” value is -30.66%. The result for `Cc1ccc(OCc2cccc(C(=O)N(C)C(C)CC#N)c2)cn1` (configuration not stated) reads -5.236%; that for `COc1ccc(-n2ccc(C(=O)NCCN3CCCC(C)C3)n2)cc1` (configuration not stated), 109.8%. With `COc1ccnc(N2CCc3ccc(OC(F)F)cc3C2)n1` the figure was 18.95%; with `c1ccc(-c2cc(NCCCC3CCOC3)n3nccc3n2)cc1` (configuration not stated), -17.54%.

In the case of `COc1ccccc1Cc1cc(O)nc(NC(C)CN(C)C)n1` (configuration not stated), the “Percent Effect” value worked out at 91.33%. The result for `O=C1CCCN1Cc1ncn2c1CN(C(=O)c1cccc(F)c1)CCC2` reads 7.876%; that for `CCCNC(=O)C(C)Nc1cccc(Oc2ccc(C#N)cn2)c1` (configuration not stated), -3.4%. With `CC(NC(=O)c1ccc(CS(C)(=O)=O)o1)c1ccc(F)c(F)c1` (configuration not stated) the figure was -18.18%; with `Cc1ccc(NC(=O)C2CCCN2C(=O)C2CC2)nc1` (configuration not stated), 4.832%.

Consider `CCOc1cc(CNC(=O)N2CCC(Cc3cnn(C)c3)C2)ccn1` (configuration not stated), for which the “Percent Effect” value stood at 0.1866%. For the compound `CNc1cccc(C2CCCN(C(C)=O)C2)n1` (configuration not stated), the “Percent Effect” value was 2.608%.

Turning to `Cc1ccc(N2CC3(COCCN(Cc4cnn(C)c4)C3)OCC2=O)s1.O=C(O)C(F)(F)F` (configuration not stated), the “Percent Effect” value is given as -8.814%. The result for `O=C(Nc1ccc2ncsc2c1)N1CCCN([C@H]2COC[C@@H]2O)CC1` reads -6.319%. For `NC(=O)c1cnn2c1NCC(CNC1(c3ccccc3)CCC1)C2` (configuration not stated), the “Percent Effect” value amounted to 91.1%. For `O=C(O)C(F)(F)F.O=C1[C@H]2CN(S(=O)(=O)C3CC3)C[C@H]2CN1Cc1cccnc1`, the “Percent Effect” value is 124.6%. On to `Cc1ccc(-c2cn[nH]c2C2CCCN(c3ncccn3)C2)cc1` (configuration not stated), for which the “Percent Effect” value is on record as -14.2%.

Consider `CC(C)COCC1CN(Cc2ccc3c(c2)OCO3)Cc2ncn(C)c21.O=C(O)C(F)(F)F.O=C(O)C(F)(F)F` (configuration not stated), for which the “Percent Effect” value is reported as 29.31%.

For the compound `CC1N(C)C(=O)COC12CCN(C(=O)Cc1ccsc1)CC2` (configuration not stated), the “Percent Effect” value is listed as 1.71%.

For `Cc1cccc(C(=O)NC2CCN(c3cnn(C)c3)C2=O)c1C` (configuration not stated), the “Percent Effect” value is recorded as 3.687%. With `CCc1nc(CN2CCCC(NCc3ncc(C(C)(C)C)o3)C2)no1` (configuration not stated) the figure was 9.361%; with `COc1ccc(CNC(=O)NCc2cc(C)oc2C)cc1`, 2.864%; with `O=C(O)C(F)(F)F.O=C(O)[C@]12CCCN(Cc3cccs3)C[C@H]1CN(c1ncccn1)C2`, 1.756%. `CNC(=O)NC(=O)C(C)N1CCCc2cc(OC)ccc2C1` (configuration not stated): the “Percent Effect” value is reported as -11.16%. The result for `Cc1ccc2c(c1)C(NC(=O)N(C)C)CC21CCN(C)CC1.O=C(O)C(F)(F)F` (configuration not stated) reads 102.1%; that for `O=C1C(Nc2ncccn2)CCN1c1ccccc1OC(F)F` (configuration not stated), -3.338%. With `CNc1nc(C(=O)N2CCCCC2c2ccc(CN(C)C)cc2)cs1` (configuration not stated) the figure was -11.93%; with `O=C(CSC1=NS(=O)(=O)c2cc(F)ccc2N1)Nc1ccc(Cl)c(Cl)c1`, 112.6%. As for `COc1ncc(NS(=O)(=O)c2cccc(C)c2)c(OC)n1`, the “Percent Effect” value was 20.6%. With `COCCn1cncc1Cn1cccc(C(F)(F)F)c1=O` the figure was -5.803%; with `NC(=O)COc1ccc(C(=O)N2CCCC(n3ccnc3)C2)cc1` (configuration not stated), 96.26%; with `COc1ccc(C(=O)N2CCCC(C)C2)cc1F` (configuration not stated), 8.733%.
